± gives the standard deviation of the averaged measurements. Whole data set: some 33,000 sequences, median “E-score (dimensionless, -0.5 to 0.5)” near -0.046, cut for the highest 2% near 0.36. The list comes from a sample in which the highest values are over-represented; it also holds similar and randomly drawn sequences.
Tested on: T1, SpTbr T-box DNA-binding domain (GST fusion)
T1 sequence: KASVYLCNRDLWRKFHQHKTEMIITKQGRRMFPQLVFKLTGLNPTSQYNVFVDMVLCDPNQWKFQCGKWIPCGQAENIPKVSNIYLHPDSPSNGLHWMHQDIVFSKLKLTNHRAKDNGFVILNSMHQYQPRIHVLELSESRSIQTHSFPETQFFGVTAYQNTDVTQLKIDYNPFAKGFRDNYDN
Assay: PBM E-score of 8-mer (E-score (dimensionless, -0.5 to 0.5)); Tbr is Tbrain of the sea star Patiria miniata (Pm) or the sea urchin Strongylocentrotus purpuratus (Sp); higher = stronger binding preference
Conditions: the construct has about 5 more residues each side
Experimental: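 Universal protein-binding microarray (Agilent AMADID 016060, 60-bp probes with a 35-bp variable region) incubated with 200 nM GST-fused Strongylocentrotus purpuratus Tbr T-box DNA-binding domain (residues 362-554) in PBS pH 7.5. Scored for every ungapped 8-mer (given with its reverse complement) as E-score (range -0.5 to 0.5; >0.45 counts as bound) and Z-score of median probe intensity. Two replicate arrays (datasets 1 and 2).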
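Note: protein at 200 nM in PBS on universal double-stranded arrays.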

Point of comparison: TACCGGAA, “PBM E-score of 8-mer” value -0.116 ± 0.02. Against it:
- GAGCGCTA — higher, 0.205 ± 0.021
- AAAAGGTA — lower, -0.207 ± 0.011
- CACCTATC — higher, 0.358 ± 0.012
- AACCTATG — within error, -0.15 ± 0.014
- TACCTATA — lower, -0.192 ± 0.0052
- AACCTATA — within error, -0.123 ± 0.024
- CACCTATG — higher, 0.427 ± 0.011
- CACCTATA — higher, 0.392 ± 0.015
- CGCTAATA — higher, 0.135 ± 0.092
- CGCCGGCG — higher, 0.1618 ± 0.00064
- ATCGTACC — within error, -0.157 ± 0.03
- GAACAGTA — higher, 0.00048 ± 0.058
- CACCGCCG — higher, 0.151 ± 0.1
- ATCTCACC — higher, 0.422 ± 0.0058
- ACCTCACC — higher, 0.224 ± 0.017
- CTCTCACC — higher, 0.38 ± 0.021
- GTCTCTCA — higher, 0.0648 ± 0.045
- ATCTCAAC — higher, 0.00654 ± 0.026
- GCCTCACA — higher, 0.292 ± 0.0099
- CTGTCACC — higher, 0.396 ± 0.0078
- GTCTCACA — higher, 0.382 ± 0.0069
- ATGTCACC — higher, 0.323 ± 0.0098
- CGCTCACC — higher, 0.0959 ± 0.018
- CTGTCACA — higher, 0.358 ± 0.01
- CTCTCACA — higher, 0.3477 ± 0.0025
- ATATGAAT — higher, -0.00217 ± 0.023
- ACACCAAA — higher, 0.315 ± 0.013
- AAGAATGT — higher, -0.0437 ± 0.045
- AAGGAGAG — lower, -0.168 ± 0.0067
- CACCGATC — higher, 0.154 ± 0.014
- TATATGCA — within error, -0.113 ± 0.014
- AATGCGTG — higher, 0.253 ± 0.028
- CAGGTCAA — within error, -0.18 ± 0.073
- ACGGACAT — within error, -0.0905 ± 0.036
- AACTTAAT — higher, -0.0641 ± 0.021
- GTGCCCCA — higher, -0.0876 ± 0.0044
- AGCACCCC — higher, 0.27 ± 0.036
- ATCTCACG — higher, 0.29 ± 0.012
- ATCTCACA — higher, 0.372 ± 0.0029
- ACCTCACG — higher, 0.239 ± 0.005
- ATCTCTCA — higher, 0.171 ± 0.012
- TCCTCACA — higher, 0.3492 ± 0.0024
- ACCTCACA — higher, 0.41113 ± 4.2e-05
- TCCTATCA — higher, -0.0124 ± 0.0011
- GGTGGCAC — higher, 0.3544 ± 0.0029
- GGTGGCAA — higher, 0.4 ± 0.011
- AGTGGCAA — higher, 0.305 ± 0.0085
- AGTTTGAC — higher, 0.143 ± 0.018
- ATGTGTTG — higher, 0.381 ± 0.014
- ATGTGTTA — higher, 0.444 ± 0.015
- GTGTGTTA — higher, 0.318 ± 0.021
- CTGTGTTA — higher, 0.195 ± 0.079
- ATGTGTTC — higher, 0.111 ± 0.064
- ATATGTTG — higher, -0.00329 ± 0.071
- CCTTTTAG — higher, 0.0506 ± 0.044
- CTTACACC — higher, 0.392 ± 0.025
- ATTACACC — higher, 0.358 ± 0.057
- CTAACACC — higher, 0.464 ± 0.005
- CGAACACC — higher, 0.321 ± 0.011
- CTTACACA — higher, 0.276 ± 0.035
- ATAACACC — higher, 0.457 ± 0.0069
- CTAACACA — higher, 0.354 ± 0.0043
- ATAACACA — higher, 0.35 ± 0.028
- ATAACACG — higher, 0.303 ± 0.033
- CTTCTAAC — higher, 0.16 ± 0.038
- CATATCGA — within error, -0.154 ± 0.056
- CCGCAAAG — lower, -0.233 ± 0.015
- CGAGATCG — higher, 0.175 ± 0.058
- AAACTGAG — within error, -0.1 ± 0.018
- CACCAAGC — higher, 0.129 ± 0.017
- CCCAACAC — higher, 0.343 ± 0.013
- GAACTTAC — higher, -0.0233 ± 0.034
- CCAAGTAA — within error, -0.21 ± 0.095
- CGCGAAGC — higher, 0.324 ± 0.033
- CGCGAACG — higher, 0.422 ± 0.013
- AGCGAAAG — within error, -0.123 ± 0.022
- AGCGAAGA — higher, 0.106 ± 0.019
- AGCGAACC — higher, 0.0666 ± 0.08
- CGCGAACC — higher, 0.375 ± 0.013
- GGCGAACC — within error, -0.141 ± 0.05
- CGCGAAAC — higher, 0.344 ± 0.0048
- CGCGAAAG — higher, 0.387 ± 0.015
- CGCGAACA — higher, 0.36 ± 0.019
- AGCGAACG — higher, 0.0538 ± 0.025
- CGCGAAGA — higher, 0.371 ± 0.01
- CAAATGAG — within error, -0.158 ± 0.037
- GACCAGTC — lower, -0.333 ± 0.075
- AGTCCATA — lower, -0.295 ± 0.063
- CACAGCGC — higher, 0.0949 ± 0.014
- TGCCCACA — higher, 0.0199 ± 0.1
- CGTTTGGA — higher, -0.0006 ± 0.068
- ACGTTCAA — within error, -0.145 ± 0.032
- GCGTTCAC — higher, 0.239 ± 0.011
- ACGTTCAC — higher, 0.369 ± 0.0053
- CCGTTCAC — higher, 0.367 ± 0.029
- ACGTTCAG — within error, -0.122 ± 0.029
- CCGTTCAG — within error, -0.113 ± 0.032
- CGGAGACA — higher, -0.0395 ± 0.021
- ACAGAGAC — higher, -0.0676 ± 0.02
- CAACCCTG — higher, 0.014 ± 0.024
- CGCCTTGA — higher, 0.159 ± 0.083
- AGCCACAA — higher, 0.0237 ± 0.048
- GACACCGC — higher, 0.244 ± 0.061
- GACACCTC — higher, 0.479 ± 0.009
- GACACCTA — higher, 0.4778 ± 0.0018
- GAGACCTC — lower, -0.305 ± 0.013
- GACACCGA — higher, 0.293 ± 0.0048
- GACACGTA — higher, 0.29 ± 0.0077
- ACCAGTAG — lower, -0.2 ± 0.063
- AATGGACC — lower, -0.2776 ± 0.0022
- GGATGGAC — lower, -0.203 ± 0.0084
- GGTCAGAC — lower, -0.274 ± 0.051
- AGTCACGC — higher, 0.3794 ± 0.0033
- CCTCACGC — higher, 0.322 ± 0.036
- ATTCACGC — higher, 0.424 ± 0.0061
- CTTCACGA — higher, 0.167 ± 0.043
- AGTCACGG — lower, -0.193 ± 0.0098
- ATTCACGA — higher, 0.288 ± 0.047
- CTTCACGC — higher, 0.409 ± 0.01
- ATTCACGG — higher, 0.259 ± 0.00064
- AGTCACGA — higher, 0.152 ± 0.0034
- CACTGGCG — higher, 0.162 ± 0.084
- ACCCATTC — within error, -0.15 ± 0.062
- TGGGGTAA — lower, -0.1604 ± 0.001
- GATTCGCA — higher, 0.327 ± 0.014
- ATTTCGCG — higher, 0.389 ± 0.016
- CATTCGCA — higher, 0.384 ± 0.0068
- ATTTCGCA — higher, 0.335 ± 0.025
- ATTTCGCC — within error, -0.0532 ± 0.044
- TATTCGAA — within error, -0.0307 ± 0.088
- AATTCGCA — higher, 0.321 ± 0.023
- CATTCGTA — higher, -0.0369 ± 0.038
- CATTCGCG — higher, 0.389 ± 0.0059
- TATTCGCA — higher, 0.369 ± 0.0054
- AATTCGCG — higher, 0.279 ± 0.02
- CATTCGCC — within error, -0.147 ± 0.039
- AGTCAAAA — lower, -0.181 ± 0.0086
- AGATTAGC — higher, 0.0489 ± 0.043
- ACATGGGG — higher, -0.06449 ± 0.00059
- GTCATCTA — higher, -0.0343 ± 0.015
- GACCACTC — higher, 0.0231 ± 0.029
- AAAGGCTC — lower, -0.214 ± 0.06
- GGCAAAAA — higher, 0.0671 ± 0.028
- AACCACGT — lower, -0.161 ± 0.017
- GTGGCAAA — higher, 0.309 ± 0.024
- ACGTGGGA — higher, 0.203 ± 0.026
- CCGATAGG — higher, 0.00486 ± 0.048
- GTTTCGCA — higher, 0.36 ± 0.02
- CTTTCGCC — within error, -0.043 ± 0.078
- CTTTCGCA — higher, 0.421 ± 0.015
- CGTATCTC — lower, -0.174 ± 0.0059
- ATCACCTG — higher, 0.304 ± 0.022
- GGCACCTA — higher, 0.382 ± 0.015
- GCCACCTA — higher, 0.285 ± 0.036
- AGCACCTC — higher, 0.4014 ± 0.004
- ACCACCTC — higher, 0.343 ± 0.046
- AGCACCGC — higher, -0.0167 ± 0.064
- AGCACCGG — higher, -0.0409 ± 0.027
- AGCACCTA — higher, 0.409 ± 0.0069
- ACCACCTA — higher, 0.109 ± 0.065
- GGCACCGA — within error, -0.122 ± 0.1
- AGCACCGA — within error, -0.094 ± 0.013
- AGCACCTG — higher, 0.398 ± 0.0042
- ACGAAGCC — higher, -0.00822 ± 0.065
- ACTGGCCA — higher, 0.0049 ± 0.016
- ATAGGCTC — lower, -0.167 ± 0.02
- ACGCTACG — higher, 0.102 ± 0.023
- ACCAACGA — higher, 0.102 ± 0.0046
- CTCGGCCC — higher, -0.0368 ± 0.041
- ACTTTTGA — within error, -0.0941 ± 0.084
- AGTTTCAT — lower, -0.233 ± 0.01

Source: the supplement of paper PMC4166925
